Laboratory results taken from PubChem BioAssay AID2685 (National Center for Advancing Translational Sciences (NCATS), 2010).
Values joined by “and” are separate entries in the source; they are usually repeats but may differ in a detail not shown here. Equal values may be shown once. Among all 320,000 compounds or so, about 2,100 (0.66%) were called active. Roughly 53% stayed inconclusive and do not appear here. Calls follow the shape of the dose curve; as a rule, active = well fitted inhibition curve with a large enough effect in the signal ratio, with a control signal flat (not every such curve was filed as active); inconclusive = small, poorly fitted or top-dose-only effect, or effect the other way, or a change in a side signal; inactive = flat fitted curve, though single readings scatter; the % refers to the signal ratio. The entries come from a sample that favours actives as a whole.

Assay: qHTS Assay for Lipid Storage Modulators in Drosophila S3 Cells;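 as to cell number change: cells counted by Cell Tracker Red CMTPX staining in the red channel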
Conditions: BODIPY lipid droplet fluorescence, 18-24 h, cells fed with added oleic acid; cell number change: measured here: cell count max response; series mostly up to 46.1 µM
Outline: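 Laser-scanning cytometry quantifies lipid droplet accumulation (500–530 nm total intensity; droplet/cell object ratio) in oleic acid-fed (400 uM added) Drosophila S3 cells treated with a concentration series. 20 uM Triacsin C defined 100% inhibition.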
Potency is read from the fitted curve at half-maximal effect.

| Compound | Potency | cell number change |
| --- | --- | --- |
| CN1CCC(N(C)CC(O)c2ccccc2)CC1 (stereo unspecified) | inactive | -4.15% |
| NNC(=O)c1csc(-c2ncc(C(F)(F)F)cc2Cl)n1 | inactive | 17.7% |
| O=C(CCN1C(=O)NC2(CCCC2)C1=O)Nc1cccc(S(=O)(=O)N2CCOCC2)c1 | inactive | 2.63% |
| O=C(c1ccccc1)N1CCN(S(=O)(=O)N2CCCCCC2)CC1 | inactive | 22.9% |
| N#Cc1nc(COc2ccc(Cl)cc2)oc1N1CCCC1 | 23.1 µM (active) | -31% |
| COc1cccc(-c2ccc(C#N)c(OC(=O)c3c(Cl)cccc3Cl)n2)c1 | inactive | -22.9% |
| Cc1ccc(C)c(OCCOCCN2CCOCC2)c1 | 7.31 µM (active) | 3.66% |
| COc1ccc(NS(=O)(=O)c2cccc(C(=O)N/N=C(\C)c3ccc(-n4ccnc4)cc3)c2)cc1 | inactive | 11.3% |
| COc1ccc(/C=N/S(=O)(=O)c2ccc(C)cc2)cc1 | inactive | – |
| O=C(Cn1c(C(F)(F)F)nc2ccccc21)N=Nc1c(O)[nH]c2ccc(Br)cc12 | inactive | – |
| Cc1ccc(S(=O)(=O)Cc2cc(F)c([N+](=O)[O-])cc2[N+](=O)[O-])cc1 | 0.411 µM (active) | 20.1% |
| COc1ccnc(Oc2cc(Cl)cc(Cl)c2)c1C#N | inactive | 16.7% |
| O=C(c1cccs1)N1CCC(c2nc3c(nnn3Cc3cccc(Cl)c3)c(=O)[nH]2)CC1 | inactive | -4.62% |
| CC(/C=N/NC(=O)c1cccnc1)=C\c1ccco1 | inactive | 4.96% |
| O=C(O)c1ccc(N/N=C/c2cn(Cc3ccc(F)cc3)c3ccccc23)cc1 | inactive | 0.719% |
| O=C(Nc1ccc2c(c1)OCCO2)c1ccc(Cl)cc1Cl | inactive | -12.4% |
| O=C(Nc1cccnc1)c1ccc([N+](=O)[O-])o1 | inactive | – |
| CC(C)CNC(=O)C(=O)Nc1cc2c3c(c1)CCC(=O)N3CCC2 | inactive | – |
| CC1Sc2ccc(S(=O)(=O)N3CCC(C(=O)Nc4ccc(Cl)cc4)CC3)cc2NC1=O (stereo unspecified) | inactive | 7.08% |
| O=C(CSc1nnc(-c2ccncc2)n1-c1ccccc1)Nc1ccc(C(=O)O)cc1 | inactive | 4.34% |
| CC(C)(C)OC(=O)N1CCC(C(=O)O)CC1 | inactive | 14% |
| N/C(=N\OC(=O)c1ccc([N+](=O)[O-])cc1)c1ccc(Br)cc1 | inactive | 19% |
| CCOCCCn1c(SCC(=O)NC(C)(C)C)nc2ccccc2c1=O | inactive | -4.14% |
| COc1cc(C2NC(=O)NC(C)=C2C(=O)OC(C)(C)C)ccc1OCC(N)=O (stereo unspecified) | inactive | 1.52% |

| Compound | Potency | cell number change |
| --- | --- | --- |
| O=C1OC(C(=O)Nc2nccs2)Cc2ccccc21 (stereo unspecified) | inactive | – |
| O=C(O)c1ccc(NS(=O)(=O)c2cc(Cl)ccc2Cl)cc1 | inactive | 3.91% |
| COc1cc2c(cc1OC)C(=O)N1[C@H]3c4cc(Cl)ccc4OC[C@@H]3[C@H](c3ccccc3)[C@]1(C)C(=O)N2 | 2.06 µM (active) | -5.54% |
| N#Cc1ccc(OCC(=O)N/N=C/C2CC=CCC2)cc1 (stereo unspecified) | inactive | 18.8% |
| CC1CC(C)CN(C(=O)CNC(=O)c2sc3ccccc3c2Cl)C1 (stereo unspecified) | 1.46 µM (active) | -1.35% |
| CC(=O)N1c2ccc(S(=O)(=O)N3CCCC3)cc2CC1C(=O)NCc1ccc(N(C)C)cc1 (stereo unspecified) | inactive | 12.7% |
| COc1ccc(OC)c(NC(=O)CCCc2ccccc2)c1 | inactive | 8.01% |
| Cc1ccc(OCCOCCn2ccnc2)c(Br)c1 | inactive | -17% |
| CCOC(=O)CSC1=NC(=O)/C(=C/c2ccc(Br)cc2)S1 | inactive | 1.95% |
| CCOC(=O)c1nc2sc(C)c(C)c2c(=O)[nH]1 | inactive | -3.45% |
| CCc1nc2nc(C)c(NS(=O)(=O)c3ccc(C4CCCCC4)cc3)c(=O)n2[nH]1 | inactive | – |
| Cc1cc(NC(=O)CSc2ccc(F)cc2)no1 | inactive | – |
| COc1ccc(-c2nc(CCNC(=O)c3ccc(Br)o3)cs2)cc1 | inactive | 29.2% |
| CN(Cc1ccco1)c1ncnc2ccc(-c3ccoc3)cc12 | -1.69% and -0.798% | – |
| C/C(=N\NC(=O)CCc1ccc(S(=O)(=O)N2CCOCC2)cc1)c1ccc(OC(F)F)cc1 | 11.6 µM (active) | -28.6% |
| CC1CCN(S(=O)(=O)c2ccc3ccccc3c2)CC1 | 3.26 µM (active) | 5.85% |
| CCc1ccc(NS(=O)(=O)c2ccc(OC)c3ncccc23)cc1 | inactive | 5.2% |
| CC(=O)c1ccc(S(=O)(=O)N2CCN(CC(=O)Nc3ccccc3C(=O)NC3CC3)CC2)cc1 | 6.51 µM (active) | -1.96% |
| O=C(Nc1ccccc1N1CCCCC1)c1ccc(-c2ccc(Cl)cc2)o1 | 14.6 µM (active) | 1.36% |
| COCCN(CC1CCCN(C2Cc3ccccc3C2)C1)C(=O)CCC(F)(F)F (stereo unspecified) | inactive | 20.2% |
| O=S(=O)(Nc1ccc(Br)cc1)c1cccc(NC(=S)NCCN2CCOCC2)c1 | inactive | 13% |
| COc1cccc(/C=N/n2nnnc2N)c1O | inactive | 2.87% |
| Cc1cc(C(=O)N/N=C/c2c(CO)cnc(C)c2O)c2ccccc2n1 | 5.17 µM (active) | -19.9% |
